The supplement of paper PMC12350171
Structures can show the parent of a compound that is named as a salt.

What was measured:
Details in all cases: 20 µM
[1] = tested on: Salmonella enterica typhimurium; assay: growth AUC normalised to DMSO control (fraction of control); higher = less growth inhibition, active = hit call of the paper
How it was run: (§1)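 Pathogens were passaged twice under anaerobic conditions, then inoculated into pre-reduced mGAM plates at a starting OD578 of 0.01, with compound at 20 μM and 1% DMSO, and sealed with breathable membranes. For Haemophilus parainfluenzae, the medium was supplemented with hemin and NAD. OD578 was read every hour for 24 h in three biological replicates. Growth-curve AUC was calculated by the trapezoidal rule up to the exponential-to-stationary transition and normalised to DMSO controls on the same plate.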

Shigella flexneri = assay: as above
How it was run: as §1

Vibrio cholerae = assay: as above
How it was run: as §1

[2] = tested on: Yersinia pseudotuberculosis; assay: as above
How it was run: as §1

P. vulgatus RND KO = assay: growth AUC normalised to DMSO control (median) (fraction of control); higher = less growth inhibition, active = hit call of the paper
How it was run: (§2)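 Strains were passaged twice overnight without oxygen, then grown in mGAM in 96-well plates with each approved-drug library compound at 20 μM and 1% DMSO, starting at OD578 0.01. OD578 was read hourly for 24 h inside an anaerobic incubator. Curves were truncated at entry into stationary phase, and the trapezoidal-rule area under the curve was normalised to same-plate vehicle wells. The value is the median across three biological replicates.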

P. vulgatus WT = assay: as above
How it was run: as §2

[3] = tested on: S. enterica typhimurium WT; assay: as above
How it was run: as §2

[4] = tested on: S. enterica typhimurium tolC KO; assay: as above
How it was run: as §2

Measured: growth AUC normalised to DMSO control
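Wherever growth AUC normalised to DMSO control (median) is given: active when median AUC fell below 0.1.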

C#C[C@]1(OC(C)=O)CC[C@H]2[C@@H]3CCC4=C[C@@H](OC(C)=O)CC[C@@H]4[C@H]3CC[C@@]21C [Ethynodiol diacetate]
inactive: [1] 0.971 | Shigella flexneri 0.988 | Vibrio cholerae 0.963 | [2] 0.986 | P. vulgatus RND KO 0.922 | P. vulgatus WT 0.954 | [3] 0.997 | [4] 0.941

Nc1ccc(S(=O)(=O)NC(=O)c2ccccc2)cc1 [Sulfabenzamide]
inactive: [1] 1.02 | Shigella flexneri 1.03 | Vibrio cholerae 1.06 | [2] 1.04 | P. vulgatus RND KO 1.05 | P. vulgatus WT 1.1 | [3] 1 | [4] 1.01

C#C[C@]1(O)CC[C@H]2[C@@H]3CCC4=CC(=O)CC[C@@H]4[C@H]3CC[C@@]21CC [(D-) Norgestrel]
inactive: [1] 0.98 | Shigella flexneri 0.938 | Vibrio cholerae 0.961 | [2] 0.979 | P. vulgatus RND KO 0.989 | P. vulgatus WT 0.974 | [3] 0.998 | [4] 1

CC(C)N1CCN(c2ccc(OCC3COC(Cn4cncn4)(c4ccc(Cl)cc4Cl)O3)cc2)CC1 (stereo not drawn) [Terconazole]
inactive: [1] 0.962 | Shigella flexneri 0.982 | Vibrio cholerae 1 | [2] 0.989 | P. vulgatus RND KO 1.06 | P. vulgatus WT 1.04 | [3] 1.01 | [4] 0.97

O=C(O)c1ccccc1OP(=O)(O)O [Fosfosal]
inactive: [1] 0.983 | Shigella flexneri 0.984 | Vibrio cholerae 0.994 | [2] 0.988 | P. vulgatus RND KO 1 | P. vulgatus WT 1.02 | [3] 1 | [4] 1.01

O=C1CCc2cc(OCCCCc3nnnn3C3CCCCC3)ccc2N1 [Cilostazol]
inactive: [1] 0.985 | Shigella flexneri 0.971 | Vibrio cholerae 0.958 | [2] 0.989 | P. vulgatus RND KO 0.975 | P. vulgatus WT 0.98 | [3] 1 | [4] 0.851

C[N+](C)(C)CCCCCC[N+](C)(C)C [Hexamethonium dibromide dihydrate]
inactive: [1] 0.947 | Shigella flexneri 0.996 | Vibrio cholerae 0.971 | [2] 0.966 | P. vulgatus RND KO 0.992 | P. vulgatus WT 1 | [3] 0.99 | [4] 1.02

COc1cc2nc(N3CCN(C(=O)C4COc5ccccc5O4)CC3)nc(N)c2cc1OC (stereo not drawn) [Doxazosin mesylate]
inactive: [1] 0.974 | Shigella flexneri 0.985 | Vibrio cholerae 0.942 | [2] 0.996 | P. vulgatus RND KO 0.949 | P. vulgatus WT 0.916 | [3] 0.994 | [4] 0.952

O=c1oc2ccccc2c(O)c1Cc1c(O)c2ccccc2oc1=O [Dicumarol]
inactive: [1] 0.986 | Shigella flexneri 1 | Vibrio cholerae 0.891 | [2] 1 | P. vulgatus RND KO 0.877 | P. vulgatus WT 0.945 | [3] 1 | [4] 0.891

CC(=O)N(O)CCCCCNC(=O)CCC(=O)N(O)CCCCCNC(=O)CCC(=O)N(O)CCCCCN [Deferoxamine mesylate]
inactive: [1] 1.03 | Shigella flexneri 1.03 | Vibrio cholerae 1.03 | [2] 1 | P. vulgatus RND KO 1.04 | P. vulgatus WT 1.07 | [3] 0.998 | [4] 1

C[C@]12CCC(=O)C=C1C=C[C@@H]1[C@@H]2CC[C@@]2(C)[C@H]1CC[C@@]21CCC(=O)O1 [Canrenone]
inactive: [1] 1.01 | Shigella flexneri 1.06 | Vibrio cholerae 1.03 | [2] 1.01 | P. vulgatus RND KO 1.07 | P. vulgatus WT 1.1 | [3] 1.01 | [4] 0.939

COc1ccc2[nH]cc(CCNC(C)=O)c2c1 [Melatonin]
inactive: [1] 0.987 | Shigella flexneri 0.972 | Vibrio cholerae 0.997 | [2] 0.992 | P. vulgatus RND KO 0.988 | P. vulgatus WT 1 | [3] 0.996 | [4] 0.996

Nc1ccn([C@@H]2CS[C@H](CO)O2)c(=O)n1 [Lamivudine]
inactive: [1] 0.98 | Shigella flexneri 0.986 | Vibrio cholerae 0.995 | [2] 1.01 | P. vulgatus RND KO 1 | P. vulgatus WT 1.02 | [3] 1 | [4] 0.992

O=C(CCNNC(=O)c1ccncc1)NCc1ccccc1 [Nialamide]
inactive: [1] 0.997 | Shigella flexneri 1.02 | Vibrio cholerae 1.05 | [2] 1.01 | P. vulgatus RND KO 0.995 | P. vulgatus WT 1.04 | [3] 0.999 | [4] 1.01

CCCCC(=O)O[C@H]1CC[C@H]2[C@@H]3CCc4cc(O)ccc4[C@H]3CC[C@]12C [Estradiol Valerate]
inactive: [1] 1.05 | Shigella flexneri 1.05 | Vibrio cholerae 1.08 | [2] 1.01 | P. vulgatus RND KO 1 | P. vulgatus WT 1.07 | [3] 0.998 | [4] 1

Cc1cnc(C(=O)NCCc2ccc(S(=O)(=O)NC(=O)NC3CCCCC3)cc2)cn1 [Glipizide]
inactive: [1] 1.01 | Shigella flexneri 0.984 | Vibrio cholerae 1.01 | [2] 1.01 | P. vulgatus RND KO 1.04 | P. vulgatus WT 0.998 | [3] 1.01 | [4] 0.996
